Data from the supplement of paper PMC4709259.
Structures can show the parent of a compound that is named as a salt. ± gives the standard deviation.

Legend:
[1] = test system: Jurkat; experiment: mean cell size (FSC-A) relative to DMSO control (fraction of control); higher = larger cells; settings: 48 h
In short: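 Jurkat cells seeded at 600 cells/µl were incubated 1 h, then exposed for 48h to the Enzo Screen-Well FDA Approved Drug Library v2.0 at 25µM in 0.9% (v/v) final DMSO. Drugs that cut counts below 20% of controls were diluted 10-fold and retested, down to 25nM. Cell count and mean cell size (forward scatter area) were read on an Accuri C6 flow cytometer, relative to solvent-only controls. Plates held 6-12 controls; values are means of 3 biological replicates.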

[2] = test system: Jurkat; experiment: cell count relative to DMSO control (fraction of control); higher = more cells (less growth inhibition); settings: 48 h

Row | SMILES | mean cell size [1] | cell count [2]
1 | CC(=O)OCC[N+](C)(C)C [Acetylcholine Chloride] (concentration: 25 µM) | 0.999 ± 0.056 | 0.68 ± 0.19
2 | CN(C)CCOc1ccc(/C(=C(/CCCl)c2ccccc2)c2ccccc2)cc1 [Toremifene Base] (concentration: 25 µM) | 0.9556 ± 0.0078 | 0.948 ± 0.079
3 | CC(=O)OCC(=O)[C@@]1(O)CC[C@H]2[C@@H]3CCC4=CC(=O)CC[C@]4(C)[C@H]3C(=O)C[C@@]21C [Cortisone Acetate] (concentration: 25 µM) | 1.01 ± 0.028 | 0.823 ± 0.082
4 | Cn1cnc([N+](=O)[O-])c1Sc1ncnc2[nH]cnc12 [Azathioprine] (concentration: 25 µM) | 1.02 ± 0.036 | 0.782 ± 0.088
5 | NCC[C@H](O)C(=O)N[C@@H]1C[C@H](N)[C@@H](O[C@H]2O[C@H](CN)[C@@H](O)[C@H](O)[C@H]2O)[C@H](O)[C@H]1O[C@H]1O[C@H](CO)[C@@H](O)[C@H](N)[C@H]1O [Amikacin Disulfate] (concentration: 25 µM) | 0.994 ± 0.028 | 0.921 ± 0.014
6 | COc1cc2nc(N3CCN(C(=O)C4CCCO4)CC3)nc(N)c2cc1OC (stereo not given) [Terazosin·HCl] (concentration: 25 µM) | 0.997 ± 0.047 | 0.607 ± 0.059
7 | CCC(=O)NCC[C@@H]1CCc2ccc3c(c21)CCO3 [Ramelteon] (concentration: 25 µM) | 1.04 ± 0.066 | 0.926 ± 0.11
8 | Cc1cn[nH]c1 [Fomepizole] (concentration: 25 µM) | 0.99 ± 0.036 | 0.868 ± 0.17
9 | C[C@H](CCC(=O)O)[C@H]1CC[C@H]2[C@@H]3[C@@H](O)C[C@@H]4C[C@H](O)CC[C@]4(C)[C@H]3CC[C@]12C [Ursodiol] (concentration: 25 µM) | 1.01 ± 0.031 | 0.718 ± 0.096
10 | CCCCCCCCCCC[C@@H](C[C@@H]1OC(=O)[C@H]1CCCCCC)OC(=O)[C@H](CC(C)C)NC=O [Orlistat (Tetrahydrolipstatin)] (concentration: 25 µM) | 0.808 ± 0.043 | 0.355 ± 0.074
11 | O=P(O)(O)C(Sc1ccc(Cl)cc1)P(=O)(O)O [Tiludronate Disodium] (concentration: 25 µM) | 0.961 ± 0.06 | 0.663 ± 0.15
12 | O=C(O)C1(C(=O)O)CCC1.[NH2-].[NH2-].[Pt+2] [Carboplatin] (concentration: 25 µM) | 1.08 ± 0.016 | 0.51 ± 0.029
13 | CCCCC1=NC2(CCCC2)C(=O)N1Cc1ccc(-c2ccccc2-c2nnn[nH]2)cc1 [Irbesartan] (concentration: 25 µM) | 0.959 ± 0.06 | 0.401 ± 0.013
14 | COc1cc(Cc2cnc(N)nc2N)cc(OC)c1OC [Trimethoprim] (concentration: 25 µM) | 0.969 ± 0.039 | 0.457 ± 0.11
15 | CO[C@@]1(NC(=O)Cc2cccs2)C(=O)N2C(C(=O)O)=C(COC(N)=O)CS[C@@H]21 [Cefoxitin·Na] (concentration: 25 µM) | 0.939 ± 0.031 | 0.89 ± 0.037
16 | CN(C)c1nc(N(C)C)nc(N(C)C)n1 [Altretamine] (concentration: 25 µM) | 0.945 ± 0.019 | 0.555 ± 0.077
17 | N=C(NCCCCCCNC(=N)NC(=N)Nc1ccc(Cl)cc1)NC(=N)Nc1ccc(Cl)cc1 [Chlorhexidine Dihydrochloride] (concentration: 2.5 µM) | 0.986 ± 0.017 | 0.763 ± 0.045
18 | CCCCN1CCCCC1C(=O)Nc1c(C)cccc1C (stereo not given) [Bupivacaine·HCl] (concentration: 25 µM) | 0.982 ± 0.02 | 0.656 ± 0.097
19 | Cc1onc(-c2c(Cl)cccc2Cl)c1C(=O)N[C@@H]1C(=O)N2[C@@H]1SC(C)(C)[C@@H]2C(=O)O [Dicloxacillin·Na Salt Monohydrate] (concentration: 25 µM) | 0.939 ± 0.0097 | 1.07 ± 0.06
20 | CC(=O)OCC(=O)[C@@]12OC(C)(C)O[C@@H]1C[C@H]1[C@@H]3C[C@H](F)C4=CC(=O)C=C[C@]4(C)[C@@]3(F)[C@@H](O)C[C@@]12C [Fluocinonide] (concentration: 25 µM) | 0.944 ± 0.027 | 0.551 ± 0.03
21 | CO/N=C(\C(=O)N[C@@H]1C(=O)N2C(C(=O)O)=C(COC(C)=O)CS[C@H]12)c1csc(N)n1 [Cefotaxime Acid] (concentration: 25 µM) | 0.944 ± 0.025 | 0.957 ± 0.025
22 | CC(C(=O)O)c1cccc(C(=O)c2ccccc2)c1 (stereo not given) [Ketoprofen] (concentration: 25 µM) | 0.929 ± 0.0063 | 0.722 ± 0.029
23 | CC1(C)O[C@@H]2[C@@H](CO[C@@]3(COS(N)(=O)=O)OC(C)(C)O[C@@H]23)O1 [Topiramate] (concentration: 25 µM) | 0.969 ± 0.024 | 1.14 ± 0.14
24 | O=C(O)CCNC(=O)c1ccc(/N=N/c2ccc(O)c(C(=O)O)c2)cc1 [Balsalazide] (concentration: 25 µM) | 0.964 ± 0.013 | 0.669 ± 0.047
25 | CN1CCC[C@@H]1CCO[C@](C)(c1ccccc1)c1ccc(Cl)cc1 [Clemastine Fumarate] (concentration: 25 µM) | 0.985 ± 0.024 | 0.24 ± 0.04

Row | SMILES | mean cell size [1] | cell count [2]
26 | CC(=O)O[C@H]1C(=O)[C@@]2(C)[C@H]([C@H](OC(=O)c3ccccc3)[C@]3(O)C[C@H](OC(=O)[C@H](O)[C@@H](NC(=O)c4ccccc4)c4ccccc4)C(C)=C1C3(C)C)[C@]1(OC(C)=O)CO[C@@H]1C[C@@H]2O [Paclitaxel (Taxol)] (concentration: 25 nM) | 1.07 ± 0.022 | 0.4 ± 0.048
27 | CCN(CC)C(=S)SSC(=S)N(CC)CC [Disulfiram] (concentration: 25 µM) | 0.959 ± 0.051 | 0.559 ± 0.15
28 | NC12CC3CC(CC(C3)C1)C2 [Amantadine·HCl] (concentration: 25 µM) | 1.01 ± 0.058 | 0.749 ± 0.17
29 | CC12CC3CC(C)(C1)CC(N)(C3)C2 [Memantine·HCl] (concentration: 25 µM) | 1 ± 0.061 | 0.797 ± 0.017
30 | C[C@@H](c1ncncc1F)[C@](O)(Cn1cncn1)c1ccc(F)cc1F [Voriconazole] (concentration: 25 µM) | 0.963 ± 0.043 | 0.682 ± 0.1
31 | COc1cc2nc(N3CCN(C(=O)c4ccco4)CC3)nc(N)c2cc1OC [Prazosin·HCl] (concentration: 2.5 µM) | 1.03 ± 0.056 | 0.484 ± 0.18
32 | O=C(O)P(=O)(O)O [Foscarnet·Na (Sodium Phosphonoformate Tribasic Hexahydrate)] (concentration: 25 µM) | 0.936 ± 0.065 | 0.59 ± 0.027
33 | CNCCC=C1c2ccccc2CCc2ccccc21 [Nortriptyline·HCl] (concentration: 25 µM) | 1.06 ± 0.025 | 0.498 ± 0.056
34 | N[C@@H](Cc1cc(I)c(Oc2cc(I)c(O)c(I)c2)c(I)c1)C(=O)O [Levothyroxine·Na] (concentration: 25 µM) | 1.02 ± 0.059 | 0.808 ± 0.087
35 | Oc1c(Cl)cc(Cl)c(Cl)c1Cc1c(O)c(Cl)cc(Cl)c1Cl [Hexachlorophene] (concentration: 2.5 µM) | 0.904 ± 0.016 | 0.433 ± 0.035
36 | N#Cc1ccc(C(c2ccc(C#N)cc2)n2cncn2)cc1 [Letrozole] (concentration: 25 µM) | 1.01 ± 0.028 | 0.798 ± 0.019
37 | O=C1NC(c2ccccc2)(c2ccccc2)C(=O)N1COP(=O)(O)O [Fosphenytoin·Na Pentahydrate] (concentration: 25 µM) | 0.887 ± 0.058 | 0.498 ± 0.074
38 | Brc1c(NC2=NCCN2)ccc2nccnc12 [Brimonidine] (concentration: 25 µM) | 0.954 ± 0.027 | 0.9 ± 0.091
39 | C=C(CC)C(=O)c1ccc(OCC(=O)O)c(Cl)c1Cl [Ethacrynic Acid] (concentration: 25 µM) | 0.924 ± 0.015 | 0.453 ± 0.058
40 | O=C(O)c1cc(-c2ccc(F)cc2F)ccc1O [Diflunisal] (concentration: 25 µM) | 0.989 ± 0.061 | 0.666 ± 0.13
41 | CN(C)CC/C=C1/c2ccccc2COc2ccc(CC(=O)O)cc21 [Olopatadine] (concentration: 25 µM) | 0.976 ± 0.029 | 0.929 ± 0.1
42 | NC(=O)C(c1ccccc1)(c1ccccc1)[C@@H]1CCN(CCc2ccc3c(c2)CCO3)C1 [Darifenacin·HBr] (concentration: 25 µM) | 1.02 ± 0.015 | 0.723 ± 0.087
43 | COc1ccc(CC2c3cc(OC)c(OC)cc3CC[N+]2(C)CCC(=O)OCCCCCOC(=O)CC[N+]2(C)CCc3cc(OC)c(OC)cc3C2Cc2ccc(OC)c(OC)c2)cc1OC (stereo not given) [Atracurium Besylate] (concentration: 25 µM) | 1.04 ± 0.008 | 0.264 ± 0.023
44 | CN(C)C(=O)C(CCN1CCC(O)(c2ccc(Cl)cc2)CC1)(c1ccccc1)c1ccccc1 [Loperamide·HCl] (concentration: 25 µM) | 0.988 ± 0.033 | 0.572 ± 0.18
45 | O=C(CCCN1CCC(O)(c2ccc(Cl)cc2)CC1)c1ccc(F)cc1 [Haloperidol] (concentration: 25 µM) | 1.04 ± 0.057 | 0.609 ± 0.16
46 | CO/N=C1\CN(c2nc3c(cc2F)c(=O)c(C(=O)O)cn3C2CC2)CC1CN (stereo not given) [Gemifloxacin] (concentration: 25 µM) | 1.09 ± 0.03 | 0.591 ± 0.16
47 | CC(C)(C)NC(=O)[C@@H]1CN(Cc2cccnc2)CCN1C[C@@H](O)C[C@@H](Cc1ccccc1)C(=O)N[C@H]1c2ccccc2C[C@H]1O [Indinavir] (concentration: 25 µM) | 0.93 ± 0.056 | 0.539 ± 0.068
48 | COc1cc(C(=O)NCc2ccc(OCCN(C)C)cc2)cc(OC)c1OC [Trimethobenzamide·HCl] (concentration: 25 µM) | 0.9923 ± 0.0096 | 1.07 ± 0.057
49 | COc1ccc(C[C@@H]2c3cc(OC)c(OC)cc3CC[N@+]2(C)CCC(=O)OCCCCCOC(=O)CC[N@@+]2(C)CCc3cc(OC)c(OC)cc3[C@H]2Cc2ccc(OC)c(OC)c2)cc1OC [Cisatracurium Besylate] (concentration: 25 µM) | 1.004 ± 0.009 | 0.624 ± 0.064
50 | COc1ccnc(C[S+]([O-])c2nc3cc(OC(F)F)ccc3[nH]2)c1OC (stereo not given) [Pantoprazole] (concentration: 25 µM) | 0.9065 ± 0.0044 | 0.85 ± 0.034
